Consider 20 compounds from PubChem BioAssay (EPA / NIEHS).

Experiment [1] in a line: Tanguay_ZF_120hpf_SWIM_legacy: (Legacy) Oregon State University Tanguay Lab 120 Hour Post-fertilization zebrafish Assay for Swim Bladder Malformation (AID 2283654).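 Also: swim bladder malformation in each larva scored yes or no under brightfield.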 Summed up: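 Dechorionated wild-type Tropical 5D zebrafish embryos, one per well from 6 hpf, were statically exposed at 28C until 120 hpf in 0.64% DMSO. Swim bladder malformation scored as present/absent by brightfield microscopy; not scored in dead larvae.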

Experiment [2] can be described thus: Tanguay_ZF_120hpf_TRUN_legacy: (Legacy) Oregon State University Tanguay Lab 120 Hour Post-fertilization zebrafish Assay for Truncated Body (AID 2283655). Summed up:
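Dechorionated Tropical 5D wild-type embryos placed singly from 6 hpf and statically exposed to 120 hpf at 28C, final DMSO 0.64%. Truncated body scored as present/absent by brightfield; not scored in dead embryos.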

The nature of experiment [3]: Tanguay_ZF_120hpf_NC_legacy: (Legacy) Oregon State University Tanguay Lab 120 Hour Post-fertilization zebrafish Assay for Notochord and Tail Malformation (AID 2283656). The procedure, abridged: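 Dechorionated 5D zebrafish, 1/well from 6 hpf; static exposure to 120 hpf, 28C, sealed, dark; final DMSO 0.64% v/v. NC scored binary (present/absent); dead embryos not scored. Fit vs DMSO baseline, gain direction.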

The nature of experiment [4]: Tanguay_ZF_120hpf_TR_legacy: (Legacy) Oregon State University Tanguay Lab 120 Hour Post-fertilization zebrafish Assay for Touch Response (AID 2283667). The procedure, abridged:
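Tropical 5D wild-type zebrafish embryos statically exposed to 120 hpf at 28°C, sealed and dark-covered, 0.64% DMSO final; touch response scored as present/absent by brightfield microscopy at 120 hpf. Trimethyltin chloride 5 uM positive control; dead embryos not scored.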

Experiment [5] is described as follows: CCTE_Padilla_ZF_144hpf_TERATOSCORE: (Legacy) CCTE's 144 Hour Post-fertilization zebrafish Assay Teratoscore, Padilla Lab (AID 2283679; active = hit-call score of the fitted dose curve at least 0.9, where 1 is the maximum; inactive = score below 0.9;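 as to AC50: zebrafish embryos with chorions exposed by immersion from 6-8 hpf to 5 dpf with daily renewal; teratogenicity score from eye scoring of death hatching and malformations at 144 hpf; higher score means more developmental defects relative to DMSO baseline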). Summed up: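 Larvae scored by eye at 144 hpf for death, hatching and malformations after a day in clean Hanks'. Before that, daily-renewed exposure at 80 uM (0.4% DMSO, 26C) from roughly 6-8 hpf through 5 dpf, 4 embryos per chemical.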

Experiment [6] can be described thus: STM_H9_OrnithineISnorm_perc: Stemina devTOX quickPredict H9 human embryonic stem cell (hESC)-based Assay for Ornithine (ORN) Metabolite Biomarker, Normalized (AID 2283712; active = hit-call score of the fitted dose curve at least 0.9, where 1 is the maximum; inactive = score below 0.9;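 also: ornithine released into spent medium during last day measured by mass spectrometry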). Summed up:
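Cells: undifferentiated H9 hESC. Dosing: 72 h, media replaced every 24 h. Sample: final 24-h conditioned media, 40% acetonitrile. Read: UPLC-HRMS ornithine area vs 13C standard, % DMSO control.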

The nature of experiment [7]: STM_H9_CystineISnorm_perc: Stemina devTOX quickPredict H9 human embryonic stem cell (hESC)-based Assay for Cystine (CYSS) Metabolite Biomarker, Normalized (AID 2283713; active = hit-call score of the fitted dose curve at least 0.9, where 1 is the maximum; inactive = score below 0.9). Summed up:
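Secreted cystine was measured by UPLC-HRMS in H9 hESC medium after 72h compound exposure with 24-hourly replenishment. Values are standard-normalized areas relative to 0.1% DMSO.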

Experiment [8] is described as follows: STM_H9_OrnCyssISnorm_ratio: Stemina devTOX quickPredict H9 human embryonic stem cell (hESC)-based Assay for Ornithine (ORN):Cystine (CYSS) Ratio (AID 2283714). The procedure, abridged: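 Undifferentiated H9 hESCs exposed 72 h, media and compound replaced every 24 h; final 24-h conditioned media deproteinized and analysed by UPLC-HRMS against C13 spike-ins. Value is the internal-standard-normalized ORN/CYSS ratio versus 0.1% DMSO.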

The nature of experiment [9]: CEETOX_H295R_MTT_cell_viability: Viability Assessment in the CeeTox HT-H295R MTT Assay (AID 2283718; active = hit-call score of the fitted dose curve at least 0.9, where 1 is the maximum; inactive = score below 0.9;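 as to AC50: curve fitted both ways so AC50 may mark viability loss or gain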). Summed up:
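Human H295R adrenal cells, prestimulated 48 h with 10 uM forskolin, were exposed 48 h to chemicals in 0.1% DMSO. Viability was measured in the same wells by MTT (0.5 mg/ml, 4 h, 37 C), absorbance 570/650 nm, as percent of controls.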

A short description of experiment [10]: ArunA_CellTiter_hNC: Viability Assessment in the ArunA Biomedical's Oris Neural Crest (hNC) Cell Migration Assay (AID 2283752). The procedure, abridged:
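Viability of embryonic neural crest stem cells from the H9 line is scored 72 h after dosing, with DMSO as negative control and baseline. A drop in CellTiter Aqueous One signal indicates cytotoxicity.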

A short description of experiment [11]: ArunA_Migration_hNP: ArunA Biomedical's Oris Neuroprogenitor (hNP) Cell Migration Assay (AID 2283754). Summed up:
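Human H9-derived hNP1 neuroprogenitors on Matrigel with LIF/bFGF, plated around seeding stoppers for 16 h at 37C; stoppers removed at start of 72 h chemical exposure. Calcein-AM staining, fluorescence 494/517 nm in detection zone; loss-of-signal vs DMSO; cytochalasin D control.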

Experiment [12] is described as follows: ArunA_Migration_hNC: ArunA Biomedical's Oris Neural Crest (hNC) Cell Migration Assay (AID 2283755). Summed up:
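Human H9-derived neural crest stem cells, 60,000/well on Matrigel, 16 h at 37C, then 72 h chemical exposure after seeding-stopper removal. Migration into detection zone read as calcein-AM fluorescence (ex494/em517), relative to DMSO.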

Experiment [13] can be described thus: ArunA_NOG_NucleusCount: ArunA Biomedical's Neurite Outgrowth (NOG) Assay for Nucleus Count (AID 2283756). Summed up:
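Human H9-derived differentiated neurons were exposed for 48 h right after seeding. Hoechst-stained nuclei gated by size and intensity were counted by automated high-content imaging as viable neurons. Loss of signal vs DMSO.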

The nature of experiment [14]: Tanguay_ZF_120hpf_ActivityScore_legacy: (Legacy) Oregon State University Tanguay Lab 120 Hour Post-fertilization zebrafish Assay Score for Activity (AID 2283742). Summed up: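 Dechorionated Tropical 5D embryos, one per well from 6 hpf, statically exposed to 120 hpf at 28 °C in 0.64% DMSO. Mortality and malformations scored binary by brightfield microscopy; activity score combines 18 endpoints, fitted positively versus DMSO.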

Experiment [15] in a line: ArunA_CellTiter_hNP: Viability Assessment in the ArunA Biomedical's Oris Neural Crest (hNC) Cell Migration Assay (AID 2283753). The procedure, abridged:
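H9-derived hNP1 neuroprogenitors, 60,000/well on Matrigel, cultured 16 h, then 72 h chemical exposure in test medium. Cell titer via CellTiter Aqueous One; positive-direction fit vs DMSO.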

Experiment [16] in a line: CCTE_Simmons_CellTiterGLO_HEK293T: Viability Assessment in CCTE's Assays for Thyroperoxidase (TPO) Inhibition, Simmons Lab (AID 2283665).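 As to AC50: cells exposed to compound for 24 h before readout; actives reduce ATP signal below DMSO vehicle meaning cytotoxicity.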 The procedure, abridged: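 Cytotoxicity counter-screen: human HEK293T cells in low-serum (1% FBS) medium receive test chemical, 5 nM to 87.5 uM final, for 24 h; ATP is quantified by luciferase luminescence.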
(In general: In ATP-based viability assays light output follows the ATP content of the culture.)

The test system of experiment [17] is Thyroperoxidase (TPO), gene 445522. In words: CCTE_Simmons_GUA_TPO: CCTE's Guaiacol Assay for Thyroperoxidase (TPO) Inhibition, Simmons Lab (AID 2283750). The procedure, abridged:
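Porcine thyroid microsomes (25 ug) in 200mM potassium phosphate, preincubated 30 s at 37C with compound (8 concentrations, 5 nM–87.5 uM) and 35mM guaiacol; 1mM H2O2 starts reaction. Absorbance change at 450nm over first 80 s; loss of signal versus DMSO, three replicates.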

Each structure is given as a SMILES string. Results filed as inconclusive are left out. Calls of active or inactive are those of the source. The calls were made as follows, unless noted: active = hit-call score of the fitted dose curve at least 0.9, where 1 is the maximum; inconclusive = response in the unintended direction; inactive = score below 0.9.

As to `COC(=O)c1ccc(O)cc1`, the compound was classed as inactive in [1], in experiment [2], in [3], in experiment [4], in experiment [5] and in experiment [7]. The result in experiment [8], in experiment [9], in experiment [10], in experiment [11] and in experiment [12] was inactive. The concentration at half-maximal activity (AC50) (as a rule, the concentration at which the activity in the assay is half-maximal) was 0.091 µM (active) in experiment [6] and 13.7 µM (active) in experiment [13].
Consider `Cc1nc(C)nc(N2C[C@@H](C)N(c3ccnc([C@@H](C)O)n3)[C@@H](C)C2)n1`, for which the compound was classed as inactive in experiment [1], in experiment [2], in [3], in [4] and in [9]. For the same compound, the AC50 in [5] is 30.3 µM (active).
With `O=c1[nH]cc(F)c(=O)[nH]1`, the result in experiment [1], in experiment [2], in [3] and in [4] was inactive. In addition, the AC50 was 4.61 µM (active) in experiment [6], 2.71 µM (active) in experiment [7] and 3 µM (active) in experiment [8].
With `CCCCc1ccc2c(n1)[C@@H](c1ccc(OC)cc1C[C@H](C)C(=O)O)[C@H](C(=O)O)[C@H]2c1ccc2c(c1)OCO2`, the compound was classed as inactive in [1], in [2], in experiment [3], in experiment [6], in experiment [7] and in [14]. The compound was called inactive in experiment [10], in experiment [15], in experiment [11], in [12] and in experiment [13].
Regarding `Oc1ccc2c(c1)OC[C@@H](N1CCC(O)(c3ccc(F)cc3)CC1)[C@H]2O`, the result in experiment [1], in experiment [2], in experiment [3], in experiment [4], in experiment [9] and in experiment [14] was inactive. In addition, in experiment [5], the AC50 is 1.46 µM (active).
For `COc1ccc2c(c1)c(CC(=O)O)c(C)n2C(=O)c1ccc(Cl)cc1`, the compound was called inactive in [1], in [2], in experiment [3], in experiment [7] and in experiment [9]. The AC50 in [5] is 61.7 µM (active); in [6], 82.5 µM (active); in experiment [8] it was 84.8 µM (active).
As for `CCCCCCCC=O`, the result in experiment [1], in experiment [2], in experiment [3], in experiment [4] and in experiment [14] was inactive.
Turning to `CC1(C)CC(N=C=O)CC(C)(CN=C=O)C1` (centres undefined), the call in [1], in [2], in experiment [3], in [4], in experiment [5] and in [14] was inactive. Besides, in experiment [9], the concentration at half-maximal activity (AC50) is 22.3 µM (active).
On to `C=CCOC(=O)c1ccccc1C(=O)OCC=C`, for which the AC50 in [1] was 46.4 µM (active); in [5] it was 16.6 µM (active); in experiment [7], 53.5 µM (active); in experiment [8] it was 41.3 µM (active); in experiment [14], 37.4 µM (active). Moreover, the call in [2], in experiment [3], in [4] and in experiment [9] was inactive.
Turning to `CC(C)(C)c1cc(O)c(C(C)(C)C)cc1O`, the outcome in [1] and in [2] was inactive. In addition, the AC50 is 27.5 µM (active) in experiment [16], 34.6 µM (active) in experiment [4] and 1.19 µM (active) in experiment [5].
As for `CC(CO)OC(C)CO` (centres undefined) (tested in a mixture with another compound), the result in experiment [1], in experiment [2], in experiment [3], in [4], in [6] and in [7] was inactive.
In the case of `CC1(C)NC(=O)NC1=O`, the compound was called inactive in [1], in experiment [2], in [3], in experiment [5] and in [14].
Regarding `CCNc1cccc(C)c1`, the outcome in experiment [1], in [2], in experiment [16], in experiment [4], in experiment [14] and in [17] was inactive.
In the case of `O=C(N[C@@H](Cc1ccccc1)[C@@H](O)C(=O)N1C[C@@H](O)[C@@H](O)C1)c1cc2cc(Cl)ccc2[nH]1`, the compound was called inactive in experiment [1], in [2], in experiment [3], in [4] and in experiment [14].
`Cc1nc(-c2ccc3c(c2)CCN(CCC2CCC(NC(=O)/C=C/c4ccc(F)cc4)CC2)CC3)no1` (centres undefined): the call in experiment [1], in experiment [2], in [3], in [4], in experiment [6] and in [7] was inactive. Moreover, the compound was called inactive in experiment [9].
`Cc1ccc2ncccc2c1`: the compound was classed as inactive in [1], in [2], in [3], in experiment [4] and in [14].
As to `COc1ccc(C)cc1N`, the compound was called inactive in experiment [1], in experiment [2], in experiment [16], in experiment [4], in experiment [9] and in experiment [14].
Turning to `Nc1ccc2c(c1)C(=O)c1ccccc1C2=O`, the call in experiment [1], in [2], in [3] and in experiment [9] was inactive.
As to `O=C(OCCCCCOC(=O)c1ccccc1)c1ccccc1`, the outcome in [1], in [2], in experiment [3], in experiment [4], in experiment [5] and in experiment [9] was inactive. Besides, the compound was called inactive in experiment [14].
Take `CN1CCN(Cc2cc(-c3ccc4[nH]c(=O)oc4c3)co2)[C@@H](c2ccc(F)cc2)C1`: the call in experiment [1], in experiment [3], in experiment [4], in experiment [6], in experiment [9] and in experiment [14] was inactive. Further, the AC50 is 16.2 µM (active) in [2], 18.6 µM (active) in [5], 5 µM (active) in [7] and 5 µM (active) in experiment [8].
